The source of these data is the antibiotic and cytotoxicity screens of Wong et al. (2023).

The whole screen tested about 39,000 compounds, of which about 1,500 (3.8%) were called active. For the sample, actives were picked, then their nearest neighbours and some compounds at random.

For this test, the system named is HSkMC (human skeletal muscle cells). The test is described as follows: cytotoxicity call (relative viability < 0.9). The settings on record: 10 µM.
Consider `C[C@@H]1CCCCO[C@H](CN(C)Cc2ccc(C(F)(F)F)cc2)[C@@H](C)CN([C@H](C)CO)C(=O)c2cc(NS(=O)(=O)c3ccc(Cl)cc3)ccc2O1`, for which the cytotoxicity call is “inactive”.

On to `C[C@H](CO)N1C[C@H](C)[C@H](CN(C)C(=O)c2ccc3c(c2)OCO3)Oc2cc(-c3cncnc3)ccc2S1(=O)=O`, for which the cytotoxicity call is “inactive”.

Take `C[C@H]1CCCCO[C@H](CN(C)CC2CC2)[C@@H](C)CN([C@@H](C)CO)C(=O)c2cc(NC(=O)Nc3ccc(C(F)(F)F)cc3)ccc2O1`: the cytotoxicity call was “inactive”.

Consider `CN(C)CCCNC(=O)C[C@H]1CC[C@H]2[C@@H](COC[C@@H](O)CN2S(=O)(=O)c2ccc(Cl)cc2)O1`, for which the cytotoxicity call was “inactive”.

Turning to `COC(=O)[C@@H]1CCCC1=O`, the cytotoxicity call is “inactive”.

Regarding `C[C@@H]1CCCCO[C@@H](CN(C)C(=O)CCC(F)(F)F)[C@@H](C)CN([C@@H](C)CO)C(=O)c2cc(NC(=O)CCC(F)(F)F)ccc2O1`, the cytotoxicity call is “inactive”.

`C[C@@H]1CN([C@H](C)CO)C(=O)Cc2cc(NC(=O)Nc3ccc4c(c3)OCO4)ccc2O[C@@H]1CN(C)Cc1ccc(C(=O)Nc2ccccc2N)cc1`: the cytotoxicity call was “inactive”.

As for `C[C@@H]1CN([C@H](C)CO)C(=O)c2cccc(NC(=O)C3CCCCC3)c2O[C@@H]1CN(C)C(=O)Nc1ccc(C(F)(F)F)cc1`, the cytotoxicity call is “inactive”.

As for `C[C@@H]1CN([C@@H](C)CO)C(=O)Cc2cc(NC(=O)Nc3ccc(F)cc3)ccc2O[C@H]1CN(C)Cc1ccc(-c2ccccc2)cc1`, the cytotoxicity call was “inactive”.

Regarding `Cc1cc(N)n(-c2nc(=O)c(C)c(C)[nH]2)n1`, the cytotoxicity call was “inactive”.

Turning to `CO[C@@H]1CN(C)C(=O)c2cc(NC(=O)Nc3ccccc3F)ccc2OC[C@@H](C)N(Cc2ccccc2C(=O)O)C[C@@H]1C`, the cytotoxicity call is “inactive”.

`C[C@H]1CN([C@@H](C)CO)C(=O)Cc2cc(NC(=O)CCCCCC(=O)Nc3ccccc3N)ccc2O[C@H]1CN(C)Cc1ccc(-c2ccccc2)cc1`: the cytotoxicity call was “inactive”.

As to `C[C@@H]1CN([C@H](C)CO)C(=O)c2cc(NC(=O)NC3CCCCC3)ccc2O[C@@H](C)CCCCO[C@@H]1CN(C)Cc1ccc2c(c1)OCO2`, the cytotoxicity call was “inactive”.

Regarding `COc1ccc(NC(=O)N(C)C[C@H]2OCc3cnnn3CCCC(=O)N([C@H](C)CO)C[C@@H]2C)c(OC)c1`, the cytotoxicity call was “inactive”.

For the molecule `C[C@@H]1CN([C@H](C)CO)C(=O)Cc2cc(NS(=O)(=O)c3cccs3)ccc2O[C@@H]1CN(C)Cc1ccc(Oc2ccccc2)cc1`, the cytotoxicity call is “active”.

For `COc1ccc(C#Cc2ccc([C@@H]3[C@@H](CO)N4CCCCN(S(=O)(=O)c5cn(C)cn5)C[C@@H]34)cc2)cc1`, the cytotoxicity call is “active”.

Turning to `COc1ncc(NC(=O)C2CC2)c(OC)n1`, the cytotoxicity call was “inactive”.

With `COc1ccc(NC(=O)Nc2ccc3c(c2)C(=O)N([C@@H](C)CO)C[C@H](C)[C@@H](CN(C)Cc2ccc(C(=O)O)cc2)OCCCC[C@@H](C)O3)cc1`, the cytotoxicity call was “inactive”.

`COCC(=O)N1CC[C@]2(CC1)CN([C@@H](CO)c1c2c2ccc(cc2n1C)OC)C(=O)CN1CCOCC1`: the cytotoxicity call is “inactive”.

As to `Clc1ccc(COC(Cn2ccnc2)c2ccc(Cl)cc2Cl)cc1.O=[N+]([O-])O` (configuration not stated), the cytotoxicity call is “inactive”.

For the molecule `C[C@@H]1CN([C@@H](C)CO)C(=O)c2cc(NC(=O)c3ccccc3)ccc2O[C@@H](C)CCCCO[C@@H]1CN(C)Cc1ccccc1`, the cytotoxicity call was “inactive”.

As for `CC(=O)N(C)C[C@@H]1Oc2ncc(C#C[C@@H](C)O)cc2C(=O)N([C@H](C)CO)C[C@@H]1C`, the cytotoxicity call was “inactive”.

For `COc1ccc(S(=O)(=O)Nc2ccc3c(c2)C(=O)N([C@H](C)CO)C[C@H](C)[C@H](CN(C)Cc2ccc(C(F)(F)F)cc2)OCCCC[C@@H](C)O3)cc1`, the cytotoxicity call was “inactive”.

On to `CCOCCCNc1nc2c([nH]1)c(=O)n(C)c(=O)n2C`, for which the cytotoxicity call was “inactive”.

For `C[C@H](CO)N1C[C@H](C)[C@@H](CN(C)Cc2ccc(-c3ccccc3)cc2)Oc2ccc(NC(=O)Nc3ccccc3)cc2C1=O`, the cytotoxicity call was “inactive”.

As to `C[C@H]1CN([C@@H](C)CO)C(=O)Cc2cc(NC(=O)Nc3ccccc3)ccc2O[C@@H]1CN(C)C(=O)Nc1cccc2ccccc12`, the cytotoxicity call was “inactive”.

For the molecule `C[C@@H]1CN([C@@H](C)CO)C(=O)Cc2cc(NC(=O)Cn3cnnn3)ccc2O[C@@H]1CN(C)Cc1ccncc1`, the cytotoxicity call is “inactive”.

As to `C[C@@H]1CN([C@H](C)CO)C(=O)c2cc(NC(=O)Nc3ccc4c(c3)OCO4)ccc2O[C@@H]1CN(C)C(=O)Nc1cccc2ccccc12`, the cytotoxicity call was “active”.

Consider `C[C@@H]1CN([C@H](C)CO)C(=O)CCCn2nncc2CO[C@H]1CN(C)Cc1cccc2c1OCCCO2`, for which the cytotoxicity call is “inactive”.

`C[C@@H]1CN([C@@H](C)CO)C(=O)c2cc(NC(=O)Cc3ccccc3)ccc2O[C@H]1CN(C)Cc1ccc(Oc2ccccc2)cc1`: the cytotoxicity call was “inactive”.

Turning to `COc1ccc(C#Cc2ccc([C@H]3[C@H](CO)N4CCCCN(S(=O)(=O)c5cn(C)cn5)C[C@@H]34)cc2)cc1`, the cytotoxicity call is “inactive”.

In the case of `O=C1O[C@@H](c2ccccc2)[C@@H](c2ccccc2)N2[C@@H](c3ccc(OCCO)cc3)[C@]3(C(=O)Nc4ccc(C#CC5=CCCCC5)cc43)[C@@H](C(=O)NC[C@H](O)c3ccccc3)[C@H]12`, the cytotoxicity call was “inactive”.

Consider `O=C1OC(c2cc(I)c(O)c(I)c2)(c2cc(I)c(O)c(I)c2)c2ccccc21`, for which the cytotoxicity call is “inactive”.

As to `COc1ccc(S(=O)(=O)Nc2ccc3c(c2)C(=O)N([C@H](C)CO)C[C@@H](C)[C@H](CN(C)Cc2ccc(Cl)c(Cl)c2)O3)cc1`, the cytotoxicity call was “active”.

Take `C[C@H]1CN([C@@H](C)CO)C(=O)c2cccc(NC(=O)Nc3ccccc3)c2O[C@H]1CN(C)C(=O)Nc1cccc2ccccc12`: the cytotoxicity call was “inactive”.

On to `CC1=C(CCC(=O)O)c2cc3[nH]c(cc4nc(cc5[nH]c(cc1n2)c(C)c5C(C)O)C(C)=C4C(C)O)c(C)c3CCC(=O)O` (configuration not stated), for which the cytotoxicity call was “inactive”.

For `C[C@@H]1CN([C@H](C)CO)C(=O)c2cc(NC(=O)Nc3ccc(C(F)(F)F)cc3)ccc2O[C@@H]1CN(C)Cc1ccc(Oc2ccccc2)cc1`, the cytotoxicity call was “active”.

For `C[C@@H]1CN([C@@H](C)CO)C(=O)c2cccc(NC(=O)Nc3ccccc3)c2O[C@H]1CN(C)Cc1ccc(C(=O)Nc2ccccc2N)cc1`, the cytotoxicity call was “inactive”.

As for `COc1cc(NC(=O)c2cccc(-n3cc(NC(=O)Nc4cccc(C)c4)cn3)c2)cc(OC)c1OC`, the cytotoxicity call was “active”.

Regarding `CC/N=c1\sc(C(=O)OC)cc(=O)n1CC`, the cytotoxicity call was “inactive”.

Take `C[C@@H]1CCCCO[C@H](CN(C)Cc2ccc(C(F)(F)F)cc2)[C@@H](C)CN([C@H](C)CO)C(=O)c2cc(NC(=O)NC3CCCCC3)ccc2O1`: the cytotoxicity call was “inactive”.

On to `COc1ccccc1C#Cc1ccc2c(c1)O[C@H](CN(C)Cc1ccncc1)[C@@H](C)CN([C@@H](C)CO)S2(=O)=O`, for which the cytotoxicity call is “active”.

In the case of `C[C@H](CO)N1C[C@H](C)[C@H](CN(C)C(=O)Nc2ccccc2C(F)(F)F)OCc2cnnn2CCCC1=O`, the cytotoxicity call was “inactive”.

`c1ccc(Cn2c(-c3ccc(OC[C@H](C4CCNCC4)n4c(-c5ccccc5)nc5ccccc54)cc3)nc3ccccc32)cc1`: the cytotoxicity call was “active”.

For `COc1ccc(CN(C)C[C@H]2Oc3ccc(NC(=O)Nc4ccc(C(F)(F)F)cc4)cc3CC(=O)N([C@H](C)CO)C[C@H]2C)cc1`, the cytotoxicity call was “active”.

Take `C[C@H](CO)N1C[C@H](C)[C@@H](CN(C)Cc2ccc(C(=O)O)cc2)OCCCC[C@H](C)Oc2ccc(NC(=O)C3CCCCC3)cc2C1=O`: the cytotoxicity call is “inactive”.

For `C[C@H]1CN([C@@H](C)CO)C(=O)c2cc(NC(=O)Nc3cccc4ccccc34)ccc2O[C@@H]1CN(C)S(=O)(=O)c1cccs1`, the cytotoxicity call is “inactive”.

For `C[C@@H]1CN([C@@H](C)CO)C(=O)Cc2cc(NS(=O)(=O)c3cn(C)cn3)ccc2O[C@H]1CN(C)C`, the cytotoxicity call was “inactive”.

`Cc1noc(C)c1NC(=O)Nc1cccc2c1O[C@H](CN(C)Cc1ccc(Oc3ccccc3)cc1)[C@@H](C)CN([C@@H](C)CO)C2=O`: the cytotoxicity call was “inactive”.

As for `COc1cc2nccc(Oc3ccc(NC(=O)C4(C(=O)Nc5ccc(F)cc5)CC4)cc3)c2cc1OC`, the cytotoxicity call is “active”.

For the molecule `C[C@H](CO)N1C[C@H](C)[C@H](CN(C)Cc2ccc(-c3ccccc3)cc2)Oc2ccc(NC(=O)Nc3ccccc3)cc2C1=O`, the cytotoxicity call was “inactive”.

Take `C[C@H](CO)N1C[C@H](C)[C@@H](CN(C)C)OCCCC[C@H](C)Oc2ccc(NC(=O)Nc3cccc4ccccc34)cc2C1=O`: the cytotoxicity call is “inactive”.

Regarding `C[C@H]1CCCCO[C@@H](CN(C)Cc2ccccc2)[C@@H](C)CN([C@@H](C)CO)C(=O)c2cc(NC(=O)c3ccncc3)ccc2O1`, the cytotoxicity call is “inactive”.

Regarding `C[C@H]1CN([C@@H](C)CO)C(=O)Cc2cc(NC(=O)C3CCCCC3)ccc2O[C@H]1CN(C)C(=O)Nc1ccc(C(F)(F)F)cc1`, the cytotoxicity call is “inactive”.

Regarding `CC(C)(C)c1cc(C(=O)NN)no1`, the cytotoxicity call is “inactive”.

With `C[C@@H]1CN([C@@H](C)CO)S(=O)(=O)c2ccc(C#C[C@@H](C)O)cc2O[C@H]1CN(C)C(=O)C1CCCCC1`, the cytotoxicity call is “inactive”.

In the case of `C=CC(=O)NS(=O)(=O)c1ccccc1`, the cytotoxicity call was “inactive”.

Turning to `CSC1=NN(C)c2cnn(C)c(=O)c2S1`, the cytotoxicity call was “inactive”.

Turning to `CC[N+](CC)(CC)CCOc1ccc(/C=C/c2ccccc2)cc1`, the cytotoxicity call is “inactive”.

Regarding `COc1cccc(C(=O)Nc2ccc3c(c2)C(=O)N(C)[C@@H]2CC[C@H](CC(=O)NCCCN4CCOCC4)O[C@H]2CO3)c1`, the cytotoxicity call is “inactive”.

As to `COc1ccc(CCNC(=O)[C@@]2(Sc3ccc(C)cc3)CC(=O)N(C3CCCCC3)[C@@H]2c2ccc(CO)cc2I)cc1`, the cytotoxicity call was “inactive”.

As for `C[C@@H]1CN([C@H](C)CO)C(=O)Cc2cc(NC(=O)Nc3cccc4ccccc34)ccc2O[C@H]1CN(C)Cc1ccncc1`, the cytotoxicity call was “inactive”.

Turning to `C[C@@H]1CN([C@H](C)CO)S(=O)(=O)c2ccc(C#CC(C)(C)O)cc2O[C@H]1CN(C)C(=O)C1CCCCC1`, the cytotoxicity call was “inactive”.

In the case of `O=C(N[C@@H](c1ccc(-c2ccccc2)cc1)c1cnccn1)C1CCN(CCCOc2ccccc2)CC1`, the cytotoxicity call is “inactive”.

On to `Cc1nc2ccccc2n1Cc1ccc(Cl)cc1`, for which the cytotoxicity call is “inactive”.

Turning to `O=C(Nc1ccc(F)cc1)N[C@@H]1C[C@@H]2O[C@H](CO)CC[C@@H]2O[C@@H]1CCc1ccc(-c2ccccc2)cc1`, the cytotoxicity call was “inactive”.

For the molecule `C[C@@H]1CN([C@@H](C)CO)C(=O)c2cccc(NC(=O)Nc3ccc(C(F)(F)F)cc3)c2O[C@H]1CN(C)Cc1ccc2c(c1)OCO2`, the cytotoxicity call was “active”.
